PubChem BioAssay AID743465 (Broad Institute, 2014)
Some of the results follow. Results filed as inconclusive are left out. Unmarked numbers belong to inactive results.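 How the source made its calls: active means compounds lowering PCK1 expression whose fitted half-maximal concentration is at most twice the top tested dose; inconclusive means flat fit with moderate opposite-direction effect, or poor fit; inactive means the rest.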

assay: suppression of PCK1 mRNA in primary hepatocytes, dose response, PGC-1a acetylation activator project, cell-based, primary mouse hepatocytes, RT-qPCR, cherry-pick (AID 743465); details: forskolin-stimulated; series mostly up to 26 µM; PCK1 expression decrease: at the top concentration;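 further: values are delta delta Ct of PCK1 relative to GAPDH; higher delta delta Ct means lower PCK1 expression so positive values indicate hits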

SMILES	PCK1 expression decrease
COc1ccc(-n2nnnc2CNC(=O)c2ccc3ccccc3c2)cc1	3.44 unspecified
COc1ccc(Nc2nnc(C)c3ccccc23)cc1	25.2 unspecified
CC(C)CCNc1nc(N2CCCC2)c2c(c1C#N)CCN(C)C2	96 unspecified
CCOC(=O)c1c(NC(=O)CSc2cn(CC)c3ccccc23)sc2c1CCC2	44 unspecified
Cc1ccc(S(=O)(=O)Nc2ccc3c(c2)C(=O)N([C@@H](C)CO)C[C@@H](C)[C@H](CN(C)C(=O)Nc2cccc4ccccc24)OCCCC[C@H](C)O3)cc1	17.2 unspecified
Cc1ccc(OCC(=O)NCCCNC(=O)c2cccnc2)cc1C	52.7 unspecified
CCCCC(=O)Nc1ccc(C(=O)NCCCn2ccnc2)cc1	19.7 unspecified
Cc1cc(C)c2c(-n3cccc3)c(C(=O)NNS(=O)(=O)c3ccc(F)cc3)sc2n1	9.38 unspecified
CCC(C)(C)n1nnnc1C(c1ccccc1OC)N1CCSCC1 (centres undefined)	105 unspecified
CCOC(=O)c1c(-c2ccc(C)cc2C)csc1NC(=O)CSc1nnnn1C	86.5 unspecified
O=C(NCc1ccccc1)C(c1ccccc1)N(C(=O)c1csnn1)c1ccc(F)cc1 (centres undefined)	318 unspecified [at 8 µM]
CCOc1ccccc1CN1CCN(C2CCC2)CC1CCO (centres undefined)	32.8 unspecified
O=C(NCCC1CCCCN1S(=O)(=O)c1cccs1)C(=O)Nc1ccc(F)cc1F (centres undefined)	-10.4 unspecified
Cc1cc(C(=O)NNS(=O)(=O)c2ccccc2C(F)(F)F)nn1C(C)(C)C	43.1 unspecified
